Laboratory results as given in PubChem BioAssay.
Activity calls are given as the source filed them.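 How the source made its calls, unless noted: active means z-score of at least 1.8 in each of two replicates, scored against plate mean and spread of sample wells; inactive means the rest.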

Legend:
[1] = MELAS cybrid and Rieske KO viability enhancers – cell-based, MELAS cybrids, Rieske KO mouse fibroblasts, CellTiter-Glo, primary screen (AID 1508586;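 active means mean z-score across replicates of 1.96 or higher in either the MELAS or the Rieske mutant cell line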;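 further: test concentration not given here; z relative to plate mean and SD of compound and empty wells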); conditions: low glucose
[2] = galactose survival enhancers in mitochondrial complex I cybrids – cell-based, galactose medium, ATP luminescence, primary screen (AID 1645843); conditions: complex I mutant cybrid cells, 72 h, stronger effect = higher value;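 further: positive z means more ATP and so rescue of galactose-driven cybrid death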
[3] = MELAS cybrid survival, CellTiter-Glo 48 h, stronger effect = higher value
[4] = Rieske KO mouse fibroblast survival, CellTiter-Glo 72 h

SMILES | z-score [1, 3] | z-score [1, 4] | z-score [2]
CCOC(=O)c1csc(CCNC2CCc3c(c(C(=O)N4CCc5ccccc5C4)nn3C)C2)n1 (centres undefined) | -0.249 (inactive) | 0.117 | -1.24 (inactive)
CC[C@@H]1NC(=O)[C@H]2CN(C(=O)Oc3cccc4ccccc34)CCN2C1=O | 0.408 (inactive) | 0.404 | -1.61 (inactive)
CCN(CC)CCNC(=O)c1cc(-c2cc(C)cs2)cc(S(=O)(=O)N2CCOCC2)c1 | -0.44 (inactive) | -0.00741 | 1.25 (inactive)
CC(C)N1CC(OCc2ccc(F)cc2)CN(C(=O)c2ccc(C#CC(C)(C)O)o2)CC1=O (centres undefined) | -0.3 (inactive) | -0.177 | 0.06 (inactive)
CC(C)CNC(=O)[C@@H]1C[C@H](CN2CCOCC2)CN(Cc2nccn2C)C1 | 0.0237 (inactive) | 0.267 | 0.2 (inactive)
Cc1ccn2cc(C(=O)N3CCc4c(cc(-c5ccc(OC(F)(F)F)cc5)c(=O)n4C)C3)nc2c1 | -0.191 (inactive) | -0.543 | 1.4 (inactive)
COc1ccc(CN2C[C@H](C(=O)Nc3ccc4c(c3)CCC4)C[C@H](C(=O)N3CCCCC3)C2)cc1OC | 0.5 (inactive) | 0.0365 | -1.66 (inactive)
O=C1CCCc2occ(C(=O)N3CC(=O)N(Cc4ccccc4)CC(OCc4ccccn4)C3)c21 (centres undefined) | -0.412 (inactive) | -0.733 | 2.83 (inactive)
CCCn1nc(C(=O)N2CCCCC2)c2c1CCC(NCc1cccnc1)C2 (centres undefined) | -0.0243 (inactive) | -0.185 | -1.06 (inactive)
CC(C)[C@@H]1NC(=O)[C@H]2CN(C(=O)c3ccccc3Cl)CCN2C1=O | -0.296 (inactive) | -0.445 | 1.57 (inactive)
O=C1N[C@@H](CSCc2ccccc2)C(=O)N2CCN(C(=O)Oc3ccccc3)C[C@H]12 | 1.38 (inactive) | -0.171 | -1.57 (inactive)
Cc1[nH]cnc1CNc1cc(C(=O)Nc2cccc(N(C)C)c2)cc(S(=O)(=O)N2CCCC2)c1 | -0.329 (inactive) | -0.954 | 0.055 (inactive)
O=C(N[C@H]1C[C@H]2C(=O)N3CCC[C@H]3C(=O)N2C1)c1cccnc1Oc1ccc(Cl)cc1 | -0.353 (inactive) | -0.898 | -0.34 (inactive)
CC(C)CN1CC(OCc2cccc(F)c2)CN(C(=O)c2cccc(N3CCNC3=O)c2)CC1=O (centres undefined) | -0.284 (inactive) | -0.354 | 0.795 (inactive)
COC(=O)CCN1CC(OCc2cccc(OC)c2)CN(C(=O)CCc2cccs2)CC1=O (centres undefined) | -0.467 (inactive) | -0.256 | 0.52 (inactive)
Cc1c(CN2CC(=O)N(Cc3ccccc3)CC(O)C2)c(=O)n(-c2ccccc2)n1C (centres undefined) | 0.325 (inactive) | -0.72 | 0.83 (inactive)
CNS(=O)(=O)c1cc(NCc2cnc(C)[nH]2)cc(C(=O)Nc2ccc3c(c2)CCC3)c1 | -0.00503 (inactive) | -0.751 | 0.02 (inactive)
Cc1onc(-c2ccccc2)c1C(=O)N1CC(=O)N(Cc2ccccc2)CC(OCC2CC2)C1 (centres undefined) | 0.442 (inactive) | -0.273 | -1.6 (inactive)
Cc1cc(-c2cc3c(n(C)c2=O)CCN(Cc2ccc(Sc4nncn4C)o2)C3)ccc1F | -0.56 (inactive) | -0.369 | 0.445 (inactive)
COC(=O)c1c(NC(=O)C2CCOC2)c2cc(NC(C)CO)cnc2n1CCCc1ccccc1 (centres undefined) | -1.11 (inactive) | 1.02 | -0.185 (inactive)
CCOC(=O)c1nn(CCC(F)(F)F)c2c1CN(C(=O)c1ccco1)CC2 | -0.696 (inactive) | -0.531 | -0.32 (inactive)
COCCN1C(=O)N(C)C(=O)C12CCN(Cc1cnc(-c3ccccc3)s1)CC2 | -0.0934 (inactive) | -0.895 | -0.285 (inactive)
Cc1nc2ccccc2nc1CN1CC(=O)N(C2CCCCC2)CC(OCc2cccnc2)C1 (centres undefined) | -0.279 | 6.23 | -1.6 (inactive)
CCN1C(=O)N(C)C(=O)C12CCN(Cc1ccc(Oc3ncccn3)cc1)CC2 | 0.0802 (inactive) | -0.536 | 1.74 (inactive)

SMILES | z-score [1, 3] | z-score [1, 4] | z-score [2]
CCc1ccc(CNc2cnc3c(c2)c(NC(=O)c2cccnc2)c(C(=O)OC)n3CC(C)C)o1 | 3.75 (active) | 4.55 | -1.67 (inactive)
Cc1ccnn1CCC(=O)N1CCc2c(cc(Cc3ccccc3F)c(=O)n2Cc2cccnc2)C1 | -0.36 (inactive) | -0.461 | 0.325 (inactive)
COc1ccc(CCNC2CCc3c(c(C(=O)N(C)C)nn3CC3CCCCC3)C2)cc1 (centres undefined) | -0.342 (inactive) | 0.349 | -1.19 (inactive)
COC(=O)c1c(NC(C)=O)c2cc(NC3CCOCC3)cnc2n1CCc1ccc(OC)cc1 | -0.209 (inactive) | 0.565 | 0.445 (inactive)
CC[C@@H]1NC(=O)[C@H]2CN(CCC(C)C)CCN2C1=O | 0.225 (inactive) | 0.0851 | -0.555 (inactive)
CC(C)=CCNc1cc(C(=O)NCc2cn3ccccc3n2)cc(S(=O)(=O)NC(C)C)c1 | -0.403 (inactive) | -0.764 | -0.5 (inactive)
COC1CN(C(=O)Cn2nc(-c3ccccc3)c3ccccc3c2=O)CC(=O)N(Cc2ccccc2)C1 (centres undefined) | -0.199 (inactive) | 0.0204 | 1.58 (inactive)
CN(Cc1cscn1)C(=O)c1nn(CC2CC2)c2c1CN(C(=O)Cn1cnc3ccccc31)CC2 | 0.533 (inactive) | -0.0924 | -0.19 (inactive)
COc1ccc(CN2C(=O)N(C)C3(CCN(Cc4cccn4-c4ccccn4)CC3)C2=O)cc1 | -0.452 (inactive) | -0.368 | 0.16 (inactive)
CC(=O)c1cccc(-c2cc3c(n(CC=C(C)C)c2=O)CCN(Cc2cnc(N(C)C)s2)C3)c1 | -0.385 (inactive) | 0.11 | 0.475 (inactive)
COC(=O)CCN1CC(OCc2ccncc2)CN(C(=O)c2csc(SC)n2)CC1=O (centres undefined) | -0.62 (inactive) | -0.661 | 0.42 (inactive)
CC(C)[C@@H]1NC(=O)[C@@H]2C[C@H](NC(=O)c3cc(C(C)(C)C)nn3C)CN2C1=O | 0.0639 (inactive) | 0.0296 | -0.355 (inactive)
CCOC(=O)c1nn(Cc2ccccn2)c2c1CN(Cc1ccc(NC(C)=O)s1)CC2 | -0.809 (inactive) | -0.0726 | 0.55 (inactive)
O=C(Oc1ccccc1)N1CCN2C(=O)[C@@H]3C[C@@H](O)CN3C(=O)[C@H]2C1 | 1.95 (inactive) | -0.267 | -0.655 (inactive)
NCCCC[C@@H]1NC(=O)[C@@H]2C[C@H](NCc3nc(-c4ccccc4)cs3)CN2C1=O | -0.0314 (inactive) | 0.0831 | -0.77 (inactive)
Cc1nc(CN(C)C2CCc3c(c(C(=O)N(C)C)nn3CC3CCCCC3)C2)cs1 (centres undefined) | -0.264 (inactive) | -0.141 | 0.725 (inactive)
C=CCn1nc(C(=O)N2CCCCCC2)c2c1CCC(NCc1cc(-c3ccccc3)on1)C2 (centres undefined) | -0.0315 (inactive) | 0.236 | -1.62 (inactive)
CC(C)Cn1nc(C(=O)N2CCCC2)c2c1CCC(NCCc1cccs1)C2 (centres undefined) | -0.0921 (inactive) | -0.284 | 0.555 (inactive)
O=C(NCCn1cncn1)c1cc(-c2ccccc2)cc(S(=O)(=O)N2CCSCC2)c1 | -0.182 (inactive) | 0.272 | 1.56 (inactive)
CCCCNC(=O)[C@@H]1C[C@H](CN2CCOCC2)CN(CCc2ccccc2)C1 | 1.78 (inactive) | -0.178 | -0.965 (inactive)
COc1ccc(CN2C(=O)N(C)C3(CCN(Cc4nc(-c5ccccc5)cs4)CC3)C2=O)cc1 | -0.259 (inactive) | -0.0505 | -0.2 (inactive)
CNS(=O)(=O)c1cc(NCc2cc3ccccc3s2)cc(C(=O)Nc2ccc(OC)cc2)c1 | 0.562 (inactive) | 0.602 | 2.26 (inactive)
O=C([C@@H]1C[C@H](CN2CCOCC2)CN(Cc2ccc3ccccc3c2)C1)N1CCCC1 | 1.59 (inactive) | -0.119 | -0.585 (inactive)
COCC(=O)Nc1c(C(=O)OC)n(CCC(C)C)c2ncc(NC(C)CCn3cccn3)cc12 (centres undefined) | 0.765 | 4.41 | -0.21 (inactive)
